In the OligoGym collection one finds sensor-assay potency score (higher = more potent) data, which are given here for 39 sequences.
Further: reference of the scale not given here.

One assay has as its target ITGAM. The assay can be described thus: pooled miR-30 sensor sort-seq; sequence = guide strand. The following applies: shRNA.
Sequence TTCTCTTGGAAGGTCATTGCGT displayed a sensor-assay potency score (higher = more potent) of -0.213. Same read-out and setting: to TTCATGTCTGAATCCACTCTGG belongs 0.203; to TTGAACTCCATGATTGCCTTGA, 0.856. Take TTAAACAAGATCTCAGCTGTGC: the sensor-assay potency score (higher = more potent) was 0.114.

In turn, TCAGTGTCCAAGTTGAACCCAT had a sensor-assay potency score (higher = more potent) of -0.0132.

In a further assay the target is ITLN1. The description is as above. The following applies: shRNA.
The sequence TAGACCACAGGGATCACCGGGC yielded a sensor-assay potency score (higher = more potent) of 0.112. Regarding TTTCACTGGATATTTCTGGTAG, the sensor-assay potency score (higher = more potent) was found to be 0.272.

Consider TAACATTCTAGCTACTGGGTAA, for which the sensor-assay potency score (higher = more potent) is -0.292. Consider TTGTCAGTCCAACACTTTCCTT, for which the sensor-assay potency score (higher = more potent) is -1.43.

Sequence TTCGTCTTTGATTTCCTTGCAG registered a sensor-assay potency score (higher = more potent) of 0.319. In turn, ATGCACTAGGACATTCGTCTTT yielded a sensor-assay potency score (higher = more potent) of -0.936. On to TCGTCTTTGATTTCCTTGCAGC, for which the sensor-assay potency score (higher = more potent) was -0.887.

Take TGAACTGAACAAATCCCGCAGT: the sensor-assay potency score (higher = more potent) came out at 0.114. With TTAGCCTCATCTGTACTCCATC, the sensor-assay potency score (higher = more potent) was -0.855.

Turning to TTCCATATCCACTCCAATCAAA, the sensor-assay potency score (higher = more potent) is -1.07.

In turn, TGTCAGTCCAACACTTTCCTTC had a sensor-assay potency score (higher = more potent) of 0.0274.

TGCACTAGGACATTCGTCTTTG displayed a sensor-assay potency score (higher = more potent) of -0.456.

The next assay has as its target ITPRIP. Described as above. As to conditions: shRNA.
In the case of TTCTTCTGGAGCAAGCTCTTCT, the sensor-assay potency score (higher = more potent) was -0.26. Regarding TAGGAGGTGCAGTAGGGCCGTC, the sensor-assay potency score (higher = more potent) is -0.656.

The sequence TTTAGTGTCGTCCTGAGGAAGT gave a sensor-assay potency score (higher = more potent) of -0.751.

Take TAAGGCAGCATGAAACACCAAG: the sensor-assay potency score (higher = more potent) is -0.493. On to TTTTCAGTGAACTTTCTCCTGG, for which the sensor-assay potency score (higher = more potent) was -0.029. With TTCAAGTACAGACTGGATCTGG, the sensor-assay potency score (higher = more potent) amounted to 0.622. With TTGGTCTTGCCGCAGATGCAGC, the sensor-assay potency score (higher = more potent) was -1.52.

For TTAGAAGCAGCTTTGGTGCAGA, the sensor-assay potency score (higher = more potent) amounted to 0.222. Same read-out and setting: next, TTGAAGGGCATGAACTTCCCTG: 0.113. In the case of TTGATCTTCAGGGACCCCGGGC, the sensor-assay potency score (higher = more potent) is -0.883.

TGAACGGAACTTGATCTTCAGG: the sensor-assay potency score (higher = more potent) is -1.39. TTGAGCATCTCATAGAAGGAGT came in with a sensor-assay potency score (higher = more potent) of -0.45.

Another assay addresses JAM3. The assay is described as above. As to conditions: shRNA.
TAAAGGGCTGAGTCTCTCCGTG gave a sensor-assay potency score (higher = more potent) of -0.394. TGAGTGTCTAGCTCTGTCCGAG gave a sensor-assay potency score (higher = more potent) of -0.68.

Take TAGCAGAGGTATGTGCACGTGC: the sensor-assay potency score (higher = more potent) is -0.388.

On to TTTCCTTGCGGTCATTTCGAGC, for which the sensor-assay potency score (higher = more potent) is -1.23. Still for that read-out and setting: to TTATTGTTGATGAAGTAGCCAC belongs -0.389.

TTCTGAATGAGTGTCTAGCTCT gave a sensor-assay potency score (higher = more potent) of -0.216. Same read-out and setting: to TTCATCTTGAATTTTCTTCCAC belongs 0.166; to TTGATGAAGTAGCCACGTCTGT, -0.852.

TTCCACACTTTCAAATTCCTGT: the sensor-assay potency score (higher = more potent) is 0.0526. Take TAGAGTAAGAAGAGTAGTGGTC: the sensor-assay potency score (higher = more potent) amounted to 0.457.
